Source: PubChem BioAssay (Tox21)
A number with no mark means an inactive call. Inconclusive results are not listed. Where a call stands in place of a potency, no number is given. Active and inactive are the calls of the source. Unless noted, the call rests on the fitted dose curve; in most records, active means well fitted curve in the direction sought with a large enough effect in the repeat runs; inconclusive means weak or mixed curves; inactive means no such curve, though single readings can be large; an effect the other way counts as inactive or inconclusive.

Legend:
[1] = qHTS assay to identify small molecule antagonists of the estrogen related receptor (ERR) signaling pathway from Tox21 library - cell viability counter screen (AID 1224834); further: nearly all actives have a fitted effect of over 30% in size
Method in brief: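 Seeded ERR cells were rested 6 h at 37 C/5% CO2 before compounds, positive and negative controls or DMSO were added. Incubation continued for 17.5 h, and viability was then quantified by CellTiter-Fluor fluorescence.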

[2] = target: Luciferin 4-monooxygenase (Photinus pyralis) (UniProt P08659); assay: qHTS assay to identify small molecule inhibitors of firefly luciferase (AID 1224835); further: nearly all actives have a fitted effect of over 25% in size; further: potency means the concentration at half of the fitted maximal effect
Chain of Luciferin 4-monooxygenase (Photinus pyralis) (P08659 whole entry, looked up): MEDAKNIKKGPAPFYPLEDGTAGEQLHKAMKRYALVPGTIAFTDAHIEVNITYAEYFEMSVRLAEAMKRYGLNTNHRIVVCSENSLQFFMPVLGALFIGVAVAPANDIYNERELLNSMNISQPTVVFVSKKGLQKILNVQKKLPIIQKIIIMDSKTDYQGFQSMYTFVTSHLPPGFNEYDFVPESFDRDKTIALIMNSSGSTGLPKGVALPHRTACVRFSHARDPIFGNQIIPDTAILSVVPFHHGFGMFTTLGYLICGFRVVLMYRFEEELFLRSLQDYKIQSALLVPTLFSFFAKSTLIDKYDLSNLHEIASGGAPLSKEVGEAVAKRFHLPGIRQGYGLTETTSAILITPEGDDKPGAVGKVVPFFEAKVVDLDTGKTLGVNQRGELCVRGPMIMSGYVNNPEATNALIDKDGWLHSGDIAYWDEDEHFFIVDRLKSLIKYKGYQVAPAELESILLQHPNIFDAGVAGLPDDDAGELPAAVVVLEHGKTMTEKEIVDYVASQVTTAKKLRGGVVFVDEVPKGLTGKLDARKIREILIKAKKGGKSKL
Method in brief: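 Quantitative HTS format; KM concentrations of both substrates. Purified P. pyralis FLuc activity quantified from luminescence images.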

[3] = qHTS assay to identify small molecule agonists of the constitutive androstane receptor (CAR) signaling pathway - cell viability counter screen (AID 1224836); further: nearly all actives have a fitted effect of over 45% in size
Method in brief: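 Compound titrations (15 concentrations) went onto HepG2-CYP2B6-hCAR cells 4 h after seeding, alongside PK11195 at a final 0.75 uM; a 23 h, 37 C/5% CO2 incubation preceded CellTiter-Fluor viability measurement.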

[4] = qHTS assay to identify small molecule antagonists of the constitutive androstane receptor (CAR) signaling pathway - cell viability counter screen (AID 1224837); further: nearly all actives have a fitted effect of over 45% in size
Method in brief: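 To flag cytotoxic false antagonists, HepG2 hCAR/CYP2B6-2.2kb cells were treated 23 hr with 15-concentration compound series and 50 nM CITCO at 37 C/5% CO2; CellTiter-Fluor fluorescence was the measured end point.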

[5] = target: Nuclear receptor subfamily 1 group I member 3 (Homo sapiens) (UniProt Q14994); assay: qHTS assay to identify small molecule antagonists of the constitutive androstane receptor (CAR) signaling pathway (AID 1224838);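 further: HepG2 cells stably expressing hCAR with CYP2B6 luciferase reporter stimulated by CITCO; nearly all actives have a fitted effect of over 40% in size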
Chain of Nuclear receptor subfamily 1 group I member 3 (Homo sapiens) (Q14994 whole entry, looked up): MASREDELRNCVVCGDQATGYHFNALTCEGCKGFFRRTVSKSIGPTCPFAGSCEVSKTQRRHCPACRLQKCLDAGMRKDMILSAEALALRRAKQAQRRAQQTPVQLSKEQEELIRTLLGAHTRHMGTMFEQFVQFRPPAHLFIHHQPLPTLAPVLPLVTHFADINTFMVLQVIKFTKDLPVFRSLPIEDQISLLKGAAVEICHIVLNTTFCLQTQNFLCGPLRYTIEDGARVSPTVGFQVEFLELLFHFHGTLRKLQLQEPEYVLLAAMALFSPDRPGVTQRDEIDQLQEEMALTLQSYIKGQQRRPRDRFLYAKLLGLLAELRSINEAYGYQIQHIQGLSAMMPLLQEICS
Method in brief: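 Human hepatoma HepG2 cells expressing hCAR and a CYP2B6 promoter (2.2 kb) luciferase construct; compound titration (15 points) with 50 nM CITCO final, 24 h at 37 C/5% CO2; luminescence via ONE-Glo after 30 min at room temperature.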

[6] = target: Nuclear receptor subfamily 1 group I member 3 (Homo sapiens) (UniProt Q14994); assay: qHTS assay to identify small molecule agonists of the constitutive androstane receptor (CAR) signaling pathway (AID 1224839); further: nearly all actives have a fitted effect of over 15% in size; further: potency means the concentration at half of the fitted maximal effect;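 on activation: HepG2 cells stably carrying human CAR and a CYP2B6 luciferase reporter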
Method in brief: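 In this screen, CAR-driven CYP2B6 promoter activity is measured by luminescence in HepG2-CYP2B6-hCAR cells after 24 h with test compounds and 0.75 uM PK11195 (final concentration).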

[7] = qHTS assay to identify small molecule antagonists of the estrogen related receptor signaling pathway with the pleiotropic PPARgamma coactivator (PGC) from Tox21 10K library - cell viability counter screen (AID 1224840; active means well fitted cell-killing curve with a large enough effect in the repeat runs, not every such curve was filed as active; further: nearly all actives have a fitted effect of over 40% in size)
Method in brief: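 Seeded PGC/ERR cells (2,000/well, 6 h, 37 C/5% CO2) get compound by pin tool; 17.5 h incubation at 37 C; CellTiter-Fluor added, 30 min, fluorescence measured.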

[8] = qHTS assay to identify small molecule agonists of the estrogen related receptor signaling pathway with the pleiotropic PPARgamma coactivator (PGC) from Tox21 10K library (AID 1224842); further: nearly all actives have a fitted effect of over 15% in size
Method in brief: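 PGC/ERR reporter cells (NTP line) were seeded 2,000 per well, rested 6 h at 37 C/5% CO2, then pin-dosed with compounds in DMSO for 18 h at 37 C; luciferase read by One-Glo luminescence after 30 min at room temperature.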

[9] = qHTS assay to identify small molecule agonists of the hypoxia (HIF-1) signaling pathway - cell viability counter screen (AID 1224844; calls by dose curve; further: nearly all actives have a fitted effect of over 50% in size)
Method in brief: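 HRE-bla ME-180; 0.5% dFBS; cpd 17 h, 37C, 5% CO2; CellTiter-Glo lum., 30 min RT, post-FRET read, same wells.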

[10] = qHTS assay to identify small molecule agonists of H2AX (AID 1224845; active means well fitted activation curve with a large enough effect in the signal ratio in the repeat runs, not every such curve was filed as active; the % refers to the signal ratio)
Method in brief: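 Wild-type CHO-K1 cells plated overnight, then exposed 3 hr at 37C to compounds at 15 concentrations (0.76% DMSO). Lysed, then HTRF anti-pH2AX(S139)-cryptate/anti-H2AX-d2 detection after 24 hr at room temperature; emissions 665 and 620 nm.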

[11] = qHTS assay to identify small molecule agonists of H2AX - cell viability counter screen (AID 1224847; calls by dose curve; further: top concentration of the series differs between compounds; nearly all actives have a fitted effect of over 30% in size)
Method in brief: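 Read-out: CellTiter-Glo luminescence, 30 min RT. Cells: wild-type CHO-K1, 1000/well, 10% FBS, plated overnight at 37C. Treatment: 15 concentrations, 3 hr, 37C, 0.76% DMSO.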

[12] = qHTS assay to identify small molecule agonists of the estrogen related receptor (ERR) signaling pathway from Tox21 library (AID 1224849; calls by dose curve; further: nearly all actives have a fitted effect of over 15% in size); settings: ERR reporter cell line, ONE-Glo luciferase, 18 h; at 92.4 µM (top of the series) unless noted
Method in brief: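 Tox21 compounds tested for ERR agonism in an NTP reporter cell line: 18 h treatment at 37 C, then ONE-Glo luminescence.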

[13] = qHTS RealTime-Glo MT Cell Viability Assay in HepG2 cells - 24 hour (AID 1224867); further: nearly all actives have a fitted effect of over 50% in size
Method in brief: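 Cell number in HepG2 cultures estimated from NanoLuc luminescence generated by metabolic reduction of a prosubstrate by living cells. The homogeneous, nonlytic format allowed repeated reads at 0, 8, 16, 24, 32 and 40 h of compound exposure.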

[14] = A CellTox Green Cytotoxicity Assay to monitor cytotoxicity in HEK293 cells - 0 hour (AID 1224869); further: nearly all actives have a fitted effect of over 50% in size
Method in brief: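 Tox21 screen in HEK293: membrane-impermeant cyanine dye fluoresces on binding dead-cell DNA; compound pinned 5 h post-seeding, plates held at 37 C, signal read repeatedly through 40 h.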

[15] = qHTS RealTime-Glo MT Cell Viability Assay in HepG2 cells - 40 hour (AID 1224870); further: nearly all actives have a fitted effect of over 50% in size
Method in brief: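 HepG2 cells mixed with RealTime-Glo MT reagents (NanoLuc plus cell-permeant prosubstrate) were seeded at 600 cells/well, incubated 5 h at 37 C/5% CO2, then pinned with compounds in DMSO; nonlytic luminescence tracked viability during 40 h treatment.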

[16] = qHTS assay to identify small molecule antagonists of the estrogen related receptor signaling pathway with the pleiotropic PPARgamma coactivator (PGC) from Tox21 10K library (AID 1224841; call rule not given here)
Method in brief: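 Test chemicals dissolved in DMSO were applied to pre-incubated (6 h) PGC/ERR cells at 2,000 cells/well for an 18 h, 37 C treatment; reporter luminescence was then read using One-Glo.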

[17] = target: Thyrotropin receptor (Homo sapiens) (UniProt P16473); assay: qHTS assay to identify small molecule agonists of the thyroid stimulating hormone receptor (TSHR) signaling pathway (AID 1224843; calls by dose curve; further: nearly all actives have a fitted effect of over 45% in size)
Chain of Thyrotropin receptor (Homo sapiens) (P16473 whole entry, looked up): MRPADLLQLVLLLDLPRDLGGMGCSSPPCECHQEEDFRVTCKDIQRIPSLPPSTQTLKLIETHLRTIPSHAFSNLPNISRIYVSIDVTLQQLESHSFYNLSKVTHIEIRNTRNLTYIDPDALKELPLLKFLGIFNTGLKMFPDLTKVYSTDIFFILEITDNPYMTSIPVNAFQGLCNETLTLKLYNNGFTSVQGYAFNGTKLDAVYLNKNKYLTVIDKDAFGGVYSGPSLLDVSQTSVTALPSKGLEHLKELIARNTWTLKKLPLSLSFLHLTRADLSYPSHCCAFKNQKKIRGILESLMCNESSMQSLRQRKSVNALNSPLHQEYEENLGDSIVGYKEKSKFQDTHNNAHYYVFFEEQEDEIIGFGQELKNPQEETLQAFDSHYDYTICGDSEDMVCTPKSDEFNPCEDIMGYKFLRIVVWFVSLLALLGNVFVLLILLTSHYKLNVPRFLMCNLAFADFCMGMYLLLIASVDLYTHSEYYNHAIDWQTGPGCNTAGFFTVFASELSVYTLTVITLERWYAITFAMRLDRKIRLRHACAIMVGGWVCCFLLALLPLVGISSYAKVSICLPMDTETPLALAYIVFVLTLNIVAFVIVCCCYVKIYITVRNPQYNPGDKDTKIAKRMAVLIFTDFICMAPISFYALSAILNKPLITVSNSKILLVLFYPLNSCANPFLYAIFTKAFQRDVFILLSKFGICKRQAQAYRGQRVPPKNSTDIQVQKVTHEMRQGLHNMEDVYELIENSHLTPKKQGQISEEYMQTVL
Method in brief: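 Compounds are titrated over 15 concentrations, in triplicate, onto TSHR-HEK293 cells seeded at 800/well. Plates sit 30 min at room temperature before cAMP-d2 and anti-cAMP cryptate are added; signal is read after a further hour.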

[18] = qHTS RealTime-Glo MT Cell Viability Assay in HEK293 cells - 32 hour (AID 1224868)
Method in brief: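 Homogeneous bioluminescent viability format in HEK293 cells (600 cells/well). Following 5 h at 37 C/5% CO2, 23 nL compound was pintooled; the signal was measured repeatedly during 40 h incubation.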

[19] = qHTS assay to identify small molecule agonists of the hypoxia (HIF-1) signaling pathway (AID 1224846; active means well fitted activation curve with a large enough effect in the signal ratio in the repeat runs, not every such curve was filed as active; the % refers to the signal ratio)
Method in brief: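 Reporter induction in HRE-bla ME-180 cells is taken as agonism: cells sit 5 hrs after plating, receive compounds or DMSO only, incubate 17 hrs at 37C under 5% CO2, and are loaded with CCF4-AM for beta-lactamase FRET measurement.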

[20] = qHTS assay to identify small molecule antagonists of the estrogen related receptor (ERR) signaling pathway from Tox21 library (AID 1224848); further: nearly all actives have a fitted effect of over 50% in size
Method in brief: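 First, 2,000 ERR cells per well were plated and held 6 h at 37 C/5% CO2. Next, compounds in DMSO were pinned in and left 18 h at 37 C. Finally, ONE-Glo was added and luminescence read after 30 min at room temperature.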

Row | Compound | Potency [1] | Potency [2] | Potency [3] | Potency [4] | Potency [5] | Potency [6] | Potency [7] | Potency [8] | Potency [9] | Potency [10] | Potency [11] | activity change, positive = activation [12] | Potency [13] | Potency [14] | Potency [15] | Potency [16] | Potency [17] | Potency [18] | outcome [19] | Potency [20]
1 | Cc1nc2ccccn2c(=O)c1CCN1CCC(C(=O)c2ccc(F)cc2)CC1 | inactive | inactive | inactive | inactive | inactive | inactive | inactive | inactive | inactive | inactive | inactive | -25.4% [at 42.5 µM] | inactive | inactive | inactive |  |  |  |  | 
2 | CNC(=O)N(c1ccccc1)c1ccccc1 | inactive | inactive | inactive | inactive | inactive | inactive | inactive | inactive | inactive | inactive | inactive | -5.23% | inactive | inactive | inactive | inactive | inactive | inactive |  | 
3 | Cc1ccc(/C=N/n2c(-c3ccccc3)csc2=S)cc1 | inactive | inactive | inactive | inactive | inactive | 29.8 µM (active) | inactive |  |  | inactive |  | 4.75% [at 42.5 µM] | inactive | inactive | inactive | inactive | inactive | inactive |  | 
4 | NC(=O)Nc1ccc(Cl)cc1 | inactive | inactive | inactive | inactive | inactive | inactive | inactive | inactive | inactive | inactive | inactive | 0.227% | inactive | inactive | inactive | inactive | inactive |  | inactive | inactive
5 | CCCCCCOC(=O)CCCCCCCC(=O)OCCCCCC | inactive | inactive | inactive | inactive | inactive | inactive | inactive |  | inactive | inactive | inactive |  | inactive | inactive | inactive |  | inactive | inactive | inactive | 
6 | O=Cc1c(Cl)cccc1Cl | inactive | inactive | inactive | inactive | inactive | inactive |  | inactive | inactive | inactive | inactive | 3.9% | inactive |  | inactive | inactive | inactive | inactive | inactive | inactive
7 | Cc1cc(C(=C2C=CC(=Nc3ccc(S(=O)(=O)O)cc3S(=O)(=O)O)C=C2)c2ccc(Nc3ccc(S(=O)(=O)O)cc3)cc2)ccc1N | inactive | 23.2 µM (active) | inactive | inactive | inactive | inactive | inactive |  | inactive |  | inactive |  | inactive | inactive | inactive |  |  | inactive | inactive | 
